Results from PubChem BioAssay (NCATS).
Inconclusive results are not listed. Values without a mark were called inactive. Activity calls are given as the source filed them. Calls follow the shape of the dose curve; as a rule, active = well fitted inhibition curve with a large enough effect; inconclusive = small, poorly fitted or top-dose-only effect; inactive = no such curve, though single readings can be large or run the other way.

target: Thioredoxin reductase 1, cytoplasmic (Rattus norvegicus) (UniProt O89049); test: qHTS Assay for Inhibitors of Mammalian Selenoprotein Thioredoxin Reductase 1 (TrxR1) (AID 488773); settings: purified TrxR1 enzyme activity; series mostly up to 57.1 µM; activity change, negative = inhibition: at the top concentration; also: nearly all actives have a fitted effect of over 40% in size
Sequence (O89049 whole entry, looked up): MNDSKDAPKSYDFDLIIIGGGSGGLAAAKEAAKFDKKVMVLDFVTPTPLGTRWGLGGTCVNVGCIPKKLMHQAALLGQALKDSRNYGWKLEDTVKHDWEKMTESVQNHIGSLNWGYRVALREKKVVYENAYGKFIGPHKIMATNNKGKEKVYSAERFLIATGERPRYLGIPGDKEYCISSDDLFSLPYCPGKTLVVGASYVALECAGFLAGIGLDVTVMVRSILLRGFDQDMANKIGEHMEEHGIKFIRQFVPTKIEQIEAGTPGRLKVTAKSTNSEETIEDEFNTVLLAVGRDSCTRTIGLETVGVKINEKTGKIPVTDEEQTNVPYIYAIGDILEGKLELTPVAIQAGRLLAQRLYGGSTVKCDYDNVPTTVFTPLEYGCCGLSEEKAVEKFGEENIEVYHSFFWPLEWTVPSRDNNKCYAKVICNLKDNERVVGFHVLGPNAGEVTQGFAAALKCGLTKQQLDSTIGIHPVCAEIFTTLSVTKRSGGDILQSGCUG
Description: The selenoprotein thioredoxin reductase (TrxR; EC 1.8.1.9) is a FAD containing homodimeric pyridine nucleotide-disulfide oxidoreductase with many cellular roles. Together with NADPH and its prime substrate thioredoxin (Trx), the enzyme forms the core of the Trx system. The mammalian Trx system exerts a wide spectrum of functions including redox regulation, antioxidant defense, regulation of transcription factors as well as support of cell growth and replication. Many of these functions involve the reduction of Trx, which may subsequently reduce a number of different substrates including ribonucleotide reductase, peroxiredoxins or NFkB. Mammalian TrxR itself also has a broad substrate specificity, reducing both protein and non-protein substrates, including low molecular weight compounds such as dehydroascorbate, lipoic acid, ubiquinone, and juglone. In addition, several drugs in clinical use for anticancer treatment are indeed known to target TrxR1.
This BioAssay is a validation of an NADPH fluorescence-based, dual-purpose qHTS rTrxR1 assay designed to find potential inhibitors and substrates of rTrxR1. For this particular BioAssay, actives are potential inhibitors. See related BioAssay for substrate data deposition.
Assay protocol: 2 uL of reagents (buffer in column 4 as negative control and 90 nM rTrxR1 in columns 1-3 and 5-48) were dispensed into Greiner black solid-bottom 1,536-well assay plates, followed by 1 uL of NADPH (400 uM final concentration) to each well. The plates were centrifuged at 1000 rpm for 15 seconds and subsequently incubated for 5 min at room temperature (~22 deg C) to allow for rTrxR1 reduction. Compounds (23 nL) were then transferred via Kalypsys pin tool equipped with 1536-pin array (10 nL slotted pins, V&P Scientific, San Diego, CA). In addition, a duplicate 2-fold serial dilution of the control compounds auranofin, a known gold-based TrxR1 inhibitor, and juglone (5-hydroxy-1,4-naphthoquinone), a natural TrxR1 substrate, were pin-transferred to columns 2 and 3, respectively. After incubation for 15 min at room temperature (~22 deg C), 1 uL of selenite (400 uM final concentration) were dispensed to each well. The plate was immediately transferred to a ViewLux high-throughput CCD imager (PerkinElmer), wherein kinetic measurements of NADPH fluorescence (Ex 340 nm, Em 450 nm) were acquired (8 minute kinetic read, see Table 1). Read 1 was utilized to assess the capacity of a compound to serve as an rTrxR1 substrate, i.e. a decrease in NADPH fluorescence compared to the no-compound background is an indication of a substrate behavior for that particular compound. For inhibitory activity of a compound, delta values, computed as the difference in fluorescence intensity between the first and last reads of an 8-minute time kinetic window, were used. All reagents were diluted in an assay buffer consisting of 50 mM Tris-HCl, pH 7.5, 2 mM EDTA, and 0.01% Tween-20.
Throughout the screen, reagent bottle and all liquid lines were made light-tight to minimize reagent degradation. All screening operations were performed on a fully integrated robotic system (Kalypsys, San Diego, CA) containing one RX-130 and two RX-90 anthropomorphic robotic arms (Staubli, Duncan, SC). Library plates were screened starting from the lowest and proceeding to the highest concentration, and a 'double-pinning' step of the highest concentration was required to access higher concentrations of compounds. Vehicle-only plates, with DMSO being pin-transferred to the columns 5-48, were inserted uniformly at the beginning and the end of each library in order to monitor and record any shifts in the background, which can be affected by reagent dispensers or loss in enzyme activity over time. Screening data were corrected, normalized, and concentration-effect relationships were derived by using publicly-available curve fitting algorithms developed in-house (http://ncgc.nih.gov/pub/openhts).
% is scaled to controls: 0 for no effect and ±100 for the full control effect.

Structure (SMILES)	activity change, negative = inhibition	outcome
CC(NC(C)(C)C)C(=O)c1cccc(Cl)c1 (stereo not drawn)	21.8%	
CC(C)N(CCC(C(N)=O)(c1ccccc1)c1ccccn1)C(C)C (stereo not drawn)		inactive
CC(C)(C)NCC(O)c1ccccc1Cl (stereo not drawn)	-7.64%	
O=P1(N(CCCl)CCCl)NCCCO1 (stereo not drawn)	1.15%	
CC(C)c1cccc(C(C)C)c1O	5.09%	
COc1ccc2c(c1OC)C(=O)O[C@H]2[C@@H]1c2cc3c(cc2CCN1C)OCO3	-1.74%	
Cc1ncsc1CCCl	-2.97%	
C=C(C)[C@H]1CN[C@H](C(=O)O)[C@H]1CC(=O)O	-0.0378%	
NCCc1ccc(O)cc1	-9.66%	
CCC1(c2ccc(N)cc2)CCC(=O)NC1=O (stereo not drawn)	7.85%	
O=C(CCCN1CCC2(CC1)C(=O)NCN2c1ccccc1)c1ccc(F)cc1	-11.7%	
O=c1[nH]oc2c1CCNC2	-11.7%	
CN1C(=O)CCS(=O)(=O)C1c1ccc(Cl)cc1 (stereo not drawn)	0.822%	
